Assay outcomes deposited in PubChem by National Center for Advancing Translational Sciences (NCATS).
FBPA Giardia inh: Giardia lamblia aldolase inhibition; A8B2U2; purified Giardia FBPA; Potency, µM (titrated, usually from 59.6 µM), for inactives: at the highest dose activity, negative = inhibition, hits mostly inhibitors; hit rate 0.71% among 290,000; also: potency is read from the fitted curve at half-maximal effect; % is scaled to controls: 0 for no effect and ±100 for the full control effect; nearly all actives have a fitted effect of over 55% in size
Target sequence (A8B2U2 whole entry, looked up): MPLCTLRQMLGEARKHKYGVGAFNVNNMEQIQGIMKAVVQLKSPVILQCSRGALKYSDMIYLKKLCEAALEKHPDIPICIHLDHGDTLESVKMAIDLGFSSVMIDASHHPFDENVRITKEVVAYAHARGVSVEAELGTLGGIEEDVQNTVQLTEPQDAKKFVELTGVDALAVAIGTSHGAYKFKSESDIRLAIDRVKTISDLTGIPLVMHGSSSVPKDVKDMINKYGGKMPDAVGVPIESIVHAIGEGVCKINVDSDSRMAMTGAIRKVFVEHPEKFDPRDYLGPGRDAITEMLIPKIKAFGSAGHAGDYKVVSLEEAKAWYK
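40 nM FBPA preincubated 10 min at RT with compound (up to 57.5 uM final), then substrate plus GAPDH/TPI/NAD/arsenate coupling and diaphorase/resazurin added. Fluorescence read after 20 min at RT, 525/598 nm.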
TbPYK inhibitor: blocks Trypanosoma brucei pyruvate kinase; Q57TT1; TbPYK enzyme, Kinase-Glo Plus ATP luminescence, 45 min; Potency, µM (titrated, usually from 76.8 µM), for the others: top-dose activity, negative = inhibition, most hits filed as inhibitors; hit rate 0.12% among 410,000; AID 624173; also: potency is read from the fitted curve at half-maximal effect; % is scaled to controls: 0 for no effect and ±100 for the full control effect; nearly all actives have a fitted effect of over 50% in size
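Screened from lowest to highest concentration, compounds were pinned into TbPYK/substrate mixtures, and ADP (130 uM final) was added. Plates sat at room temperature for 45 min prior to Kinase-Glo Plus detection by luminescence.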
Shiga inhibitor: inhibitors of Shiga toxin in Vero cells; Vero cells, Shiga toxin protein synthesis inhibition reporter; inhibition, % at 38.7 µM; hit rate 9.2% among 290,000; in the data active = inhibition mostly above about 28%, no sharp cut-off; inactive = mostly below about 43%; also: 0% is about no effect
CHX counter: counter-screen for Shiga toxin inhibitors: cycloheximide protein synthesis inhibition; cell reporter, cycloheximide protein synthesis inhibition counterscreen; max response, %; hit rate 12% among 300,000; AID 2314; in the data active = max response mostly above about 13%, no sharp cut-off; inactive = mostly below about 14%; also: read at 38.3 µM for the half of the compounds with a filed dose; 0% is about no effect
RE007 growth inh: less growth of the S. pombe RE007 Vpr strain; S. pombe RE007 Vpr strain, BacTiter-Glo ATP luminescence, 24 h; Potency, µM (top dose mostly 92.2 µM), for inactives: at the top dose activity change, negative = less growth, hits mostly inhibitors; hit rate 0.21% among 360,000; active = well fitted falling curve with a large enough effect; inconclusive = small, poorly fitted or top-dose-only effect; inactive = no such curve, though single readings can be large or run the other way; also: potency is read from the fitted curve at half-maximal effect; % is scaled to controls: 0 for no effect and ±100 for the full control effect; nearly all actives have a fitted effect of over 50% in size
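Fission yeast RE007 carrying one integrated HIV-1 vpr copy, seeded at OD 0.01 in PMG+AL medium with 23 nL pinned compound. Grown 24 h at 30 degrees; viability read by BacTiter-Glo luminescence after 5 min.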
LmPK inhibitor: LmPK (Leishmania mexicana) enzyme inhibition; Potency, µM (series often up to 57.5 µM), inactives show at the highest dose activity change, negative = inhibition, actives largely listed as inhibitors; Q27686; AID 1721; purified LmPK, Kinase-Glo ATP luminescence, 1 h; hit rate 0.37% among 290,000; also: potency is read from the fitted curve at half-maximal effect; % is scaled to controls: 0 for no effect and ±100 for the full control effect
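In 50 mM imidazole pH 7.2 with 7 mM MgCl2, LmPK (0.1 nM) turned over PEP (0.5 mM) and ADP (0.1 mM) for 1 h at room temperature. Luciferase read-out of ATP.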
Active calls of the source: *; u = inconclusive; x = no result shown; + = active, no number; [ ] = dose if it differs, or a comment. The sample as a whole holds a higher share of hits than the screen did. Unless noted, calls follow the shape of the dose curve; as a rule, active = well fitted curve in the direction sought with a large enough effect; inconclusive = small, poorly fitted or top-dose-only effect, or another doubt; inactive = no such curve, though single readings can be large; an effect the other way counts as inactive or inconclusive.

SMILES	FBPA Giardia inh	TbPYK inhibitor	Shiga inhibitor	CHX counter	RE007 growth inh	LmPK inhibitor
COC(=O)c1sccc1NC(=O)CC1C(=O)NCCN1C(=O)c1ccccc1 (centres undefined)	-8%	-8%	-10	13*	4%	5%
O=c1[nH]c(=S)[nH]cc1Oc1ccc(Cl)cc1Cl	6%	-1%	-6	-4	x	0%
COc1cccc(CNS(=O)(=O)c2cc3[nH]c(=O)c(=O)[nH]c3cc2C)c1	x	3%	x	x	x	x
O=C(NCCN1CCN(c2cccc(Cl)c2)CC1)C1COc2ccccc2C1 (centres undefined)	x	-7%	x	x	x	x
COc1ccc(C(=O)Nc2ccccc2C(=O)Nc2ccccn2)cc1	0%	3%	x	26*	u	-3%
CCOC(=O)c1sc(NC(=O)c2cc(-c3ccc(F)cc3)on2)c(C(=O)OCC)c1C	x	0%	x	x	x	x
CCCCn1nc(NC(=O)c2cccc(Cl)c2)c2cc3ccc(C)cc3nc21	x	0%	x	x	x	x
Cn1nccc1C(=O)Oc1ccc(/C=N/NC(=O)c2ccccc2O)cc1	0%	3%	75*	25	-17%	-1%[11.5 µM]
O=C(NCC1CC1)NC(=O)c1ccccc1F	x	2%	x	x	5%[18.4 µM]	x
Cc1occc1C(=O)NC1CCCCCCC1	-6%	4%	60*	40*	u	-6%
CS(=O)(=O)c1ccc(NC(=O)c2ccc3c(c2)S(=O)(=O)N=C2CCCCCN23)cc1	x	6%	x	x	10%	x
COc1ccc(-c2csc(NC(=O)c3cccs3)c2C(=O)O)cc1OC	-29%	-7%	28*	28	29%	-18%
COc1ccc(C(NC(=O)/C=C/c2ccco2)c2ccc(OC)cc2)cc1	-4%	-17%	1	7	9%	1%
Cc1cccc(OCCCOc2cccc3cccnc23)c1C	x	-5%	20	21*	u	0%
N#Cc1cc2c(nc1SCc1cccnc1)CCCCC2	4%	-6%	130*	17	1%	2%
Clc1cc2nc(-c3cccnc3Cl)[nH]c2cc1Cl	-12%	-2%	105*	29*	13%	-1%
O=C(NC1CCCC1)c1ccc2c(c1)N(Cc1ccc(C(F)(F)F)cc1)C(=O)c1ccccc1S2	x	5%	x	x	x	x
Cc1nnc(N2C(=O)C(O)=C(C(=O)c3ccco3)C2c2ccc(C(C)C)cc2)s1 (centres undefined)	-3%	-15%	64*	40*	1%	0%
COc1ccccc1Nc1ncc(-c2cccs2)s1	5%	-12%	108*	40*	-16%	-11%
O=Cc1ccc(OCCCOc2cccc3cccnc23)cc1	-10%	-1%	-4	10	-17%	14%
Nc1ccc(O)cc1C(=O)OCC(=O)C12CC3CC(CC(C3)C1)C2	u	u	42	20	8%	1%
CCOC(=O)c1c(NC(=O)/C=C/c2ccccc2)sc2c1CCCC2	x	-9%	x	x	x	x
CC(=O)Nc1c(C(=O)O)oc2ccccc12	12%	-13%	41	24*	-3%	0%
O=C(NCCc1nnc2ccc(NCCCN3CCOCC3)nn12)c1ccccc1	x	-6%	-11	-4	-16%	1%
CC1S/C(=N/N=C/c2cccc([N+](=O)[O-])c2)NC1=O (centres undefined)	-3%	1%	-3	-3	-3%	2%
SMILES	FBPA Giardia inh	TbPYK inhibitor	Shiga inhibitor	CHX counter	RE007 growth inh	LmPK inhibitor
O=C1NC(=O)N(Cc2ccccc2)C(=O)/C1=C\C=C\c1ccco1	-4%	-11%	37	30*	44%	19%
OCCN=c1cc(-c2ccccc2)oc2ccc(Cl)cc12	x	-8%	190*	52*	-23%	-1%
CN1C[C@H]2CON(C)[C@H]2C[C@H]1c1cccc(-c2ccccc2)c1	x	2%	x	x	-24%	x
CCN1C(=NCC(C)C)N[C@@H](c2cccc(C(F)(F)F)c2)C(C(=O)OC)=C1C	23%	-1%	-8	-3	-16%	-8%
CN1CCN(c2ccc(NC(=O)c3cccs3)cc2)CC1	0%	-7%	41	32*	8%	-9%
O=C(c1ccc2nc(Cc3ccccc3F)oc2c1)N1CC[C@H](O)C1	7%	-5%	39*	30*	-4%	1%
Nc1ccc(Nc2ccccc2)c(Cl)c1	-2%	-1%	52*	27*	117%	1%
COc1cccc(C2/C(=C(\O)c3ccc4c(c3)OCCO4)C(=O)C(=O)N2c2nnc(C)s2)c1 (centres undefined)	x	-5%	22	17	8%	-11%
CN(CC(=O)NCCc1ccc(Cl)cc1)S(=O)(=O)c1cccs1	-1%	1%	34*	22*	3%	1%
COC(=O)c1nc2ccc(C)cn2c1F	1%	3%	36	19*	-4%	5%
Clc1ccc(CCNc2ncnc3nc[nH]c23)cc1	-17%	-1%	30	14	-11%	-3%
CC(C)Cn1c(N)c(C(=O)COC(=O)/C=C/c2ccccc2)c(=O)n(C)c1=O	x	1%	x	x	-14%	x
O=C(NC(=S)Nc1ccc(S(=O)(=O)N2CCCCC2)cc1)c1cccs1	u	4%	-5	2	-1%	2%
CCN1CCc2nc3sc(C(=O)Nc4cccc(Cl)c4C)c(N)c3cc2C1	x	-12%	x	x	x	x
Cc1ccc(CSc2nnc(Nc3ccc(C)cc3)s2)cc1	-10%	-1%	-7	-1	-3%	5%
O=C(Nc1ncccn1)c1ccc([N+](=O)[O-])o1	-24%	-12%	64*	52*	-12%	-4%
O=S(=O)(c1ccccc1)n1nc(-c2ccccc2)nc1NCc1ccco1	-1%	-4%	74*	30*	7%	1%
CCCCNC(=O)CSc1nnc(C)c2c(C)n(-c3ccccc3)nc12	x	4%	74*	38*	x	x
Cc1c(C(=O)N(C)CCCCN2CCOCC2)oc2c(F)cccc12	-2%	-4%	x	15*	49%	0%
Cc1ccc(-c2ccc(/C=N/c3ncn[nH]3)o2)cc1Cl	-10%	-2%	26	17*	-5%	5%
Cc1ccc2cc(CCNC(=O)c3ccco3)c(=O)[nH]c2c1C	8%	1%	+	61*	14%	-1%
O=C(O)c1ccc(Nc2nc(-c3cc4ccccc4oc3=O)cs2)cc1O	-13%	4%	20	14	-1%	4%
O=C(CSc1nnc(NC(=O)c2ccccc2F)s1)NCc1ccco1	x	-10%	79*	35*	-8%	-6%
Cc1c(C(=O)Nc2cccc(C(F)(F)F)c2)oc2ccc3c(c12)C(=O)CC(C)(C)O3	x	-1%	x	x	x	x
